Most compounds without a hit are left out; they make up all but 21% or so of the library.
Shiga inhibitor: blocks Shiga toxin action in Vero cells | Vero cells, Shiga toxin protein synthesis inhibition reporter | inhibition, % at 38.7 µM | 9.2% of 290,000 active; in the data active = inhibition mostly above about 28%, no sharp cut-off; inactive = mostly below about 43%; note: 0% is about no effect
Pf growth 96h: P. falciparum growth inhibition at 96 hours; 6.9% of 320,000 active; P. falciparum luciferase reporter growth, 96 h; Potency, µM (titrated, usually from 28.7 µM), for inactives: at the top dose activity change, negative = inhibition, hits mostly inhibitors; AID 504834; note: potency is the fitted concentration of half-maximal effect; % is set by controls: 0 for no effect and ±100 for the full control effect
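Luminescence readout: decreased luciferase signal marks inhibited growth of reporter-expressing P. falciparum in infected red cells (2% hematocrit, 0.05% parasitemia final), exposed to compound two generations (96 h, 37 C, 5% CO2).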
Pf growth 48h: inhibits P. falciparum growth in the first generation, 48 h; Potency, µM (titrated, usually from 28.7 µM), without a hit: at the top dose activity change, negative = inhibition, most hits filed as inhibitors; P. falciparum luciferase growth in erythrocytes, 48 h; 5.9% of 310,000 active; note: potency is the fitted concentration of half-maximal effect; % is set by controls: 0 for no effect and ±100 for the full control effect
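Read-out is firefly luciferase luminescence from an integrated reporter in P. falciparum, so falling signal marks reduced parasite growth. Infected erythrocytes were at 2% hematocrit and 0.1% parasitemia (final) in Albumax-supplemented RPMI 1640.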
HCMV inh: blocks human cytomegalovirus replication; HFF cells, HCMV-luciferase reporter, 72 h; stronger effect = lower value; activity change, negative = inhibition, % at 57.5 µM; 4.5% of 410,000 active; AID 1259415; in the data active = activity change below about -60%; inconclusive = no clear call, values can overlap the other calls; inactive = above about -39%; note: % is set by controls: 0 for no effect and ±100 for the full control effect
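Steps: HFFs plated, 16 h 37C; compounds added; HCMV-luciferase added to MOI 1 PFU/cell; 72 h 37C; OneGlo reagent, 5 min room temperature; luminescence read, normalized to controls.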
CHX counter: affects cycloheximide protein synthesis inhibition readout, counter-screen. cell reporter, cycloheximide protein synthesis inhibition counterscreen. 12% of 300,000 active. max response, %. AID 2314; in the data active = max response mostly above about 13%, no sharp cut-off; inactive = mostly below about 14%; note: read at 38.3 µM for the half of the compounds with a filed dose; 0% is about no effect
HCV inhibitor: HCV inhibition | 3.4% of 340,000 active | AID 651820 | Potency, µM (doses to about 41.8 µM), inactives show at the top dose activity change, negative = inhibition, actives largely listed as inhibitors | Huh7.5.1 HCVcc-Cre infection, luciferase reporter, 44 h; note: potency is the fitted concentration of half-maximal effect; % is set by controls: 0 for no effect and ±100 for the full control effect
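Whole-lifecycle infectious HCVcc-Cre system; cells 1,000/well, compound then virus (~0.5 moi) added 4 h after plating, 44 h culture. Luciferase read 15 sec following 15 min substrate incubation, room temp.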
* = called active by the depositor; ? = inconclusive; nt = not tested or not shown; [ ] = another dose, or the depositor's remark. Unless noted, calls come from the whole dose curve; as a rule, active = well fitted inhibition curve with a large enough effect; inconclusive = small, poorly fitted or top-dose-only effect, or another doubt; inactive = no such curve, though single readings can be large or run the other way.

SMILES	Shiga inhibitor	Pf growth 96h	Pf growth 48h	HCMV inh	CHX counter	HCV inhibitor
CC(C)Cn1c(CCNC(=O)c2ccco2)nc2ccccc21	117	?	43%	26	31*	?
NC(=O)C1CCN(C(=O)c2ccccc2NC(=O)c2nsc3ccccc23)CC1	nt	nt	nt	0	nt	nt
Cc1ccccc1OCc1nc2ccccc2c(=O)n1/N=C/c1ccco1	64*	?	-14%	1	33*	?
c1ccc2c(CN3CCCCCCC3)c[nH]c2c1	-8	nt	?	-36	0	-7%
O=C(/C=C/c1ccc(O)c(O)c1)NC(=O)c1ccccc1O	24	150%	73%	64	15	-29%
Cc1ccc(Cl)cc1NC(=O)N(C)CCOC(=O)Nc1cccc(Cl)c1	nt	nt	nt	-9	nt	nt
Cc1ccc(C)c(COc2coc(CN3CCN(C(=O)c4ccco4)CC3)cc2=O)c1	nt	?	12µM*	-17	nt	4%
CCc1ccc(C(=O)CC2(O)C(=O)N(CN3CCOCC3)c3ccccc32)cc1 (stereo not drawn)	30	?	30%	3	19*	13%
Cc1cccc(C)c1NC(=O)c1csc([C@H]2C[C@H](O)[C@@H](CO)O2)n1	nt	nt	nt	-30	nt	nt
CC(C)C[C@H](NC(=O)[C@H](CC(C)C)NC(=O)[C@@H](Cc1c[nH]c2ccccc12)NC(=O)[C@H](Cc1ccccc1)NC(=O)[C@@H](Cc1c[nH]c2ccccc12)NC(=O)[C@H](CCC(N)=O)NC(=O)[C@H](CCC(N)=O)NC(=O)[C@@H]1CCCN1C(=O)[C@H](CCCCN)NC(=O)[C@@H]1CCCN1C(=O)[C@H](N)CCCN=C(N)N)C(N)=O	-7	nt	nt	nt	-3	nt
CCOC(=O)Cn1c(=O)n(CC2CCCO2)c2nc(-c3ccccc3Cl)nc(C(N)=O)c21 (stereo not drawn)	nt	nt	nt	-4	nt	nt
COc1ccccc1C(=O)O/N=C(\N)c1ccc(Cl)cc1	90*	151%	99%	152	52*	0%
Cc1ccc(C(=O)N2CCc3cc(CNS(=O)(=O)c4ccc(Cl)s4)ccc32)cc1	nt	nt	nt	-9	nt	nt
CCOC(=O)C1CCCN(C(=O)c2ccccc2NC(=O)C2=C(C)OCCS2)C1 (stereo not drawn)	-14	4.1µM*	?	-9	5	9%
c1nnc(NCNc2nncs2)s1	nt	nt	nt	-1	nt	nt
CCc1cc2c(cc3c(=O)n(CC(=O)N4CCC(C)CC4)nc(CC)n32)s1	nt	nt	nt	-38	nt	nt
Cc1cc(C)cc(NC(=O)C2CCCN(S(=O)(=O)c3cccc4nsnc34)C2)c1 (stereo not drawn)	nt	nt	nt	6	nt	nt
COC(=O)CN(n1cnnc1)S(=O)(=O)c1ccccc1	-16	12µM*	9%	-15	9	2%
Cc1ccc(OCC(=O)N(C)CC(=O)Nc2ccc(F)cc2)c([N+](=O)[O-])n1	-9	0%	-21%	-1	-5	10%
CCOC(=O)NNC(=O)CCn1c2c(c3ccccc31)CCCC2	-9	-25%	?	-89*	6	?
O=C(O)/C=C\C(=O)Nc1ccccc1C(=O)NC1CCCCC1	65*	85%	50%	-16	42*	-1%
Cc1ccccc1NC(=O)N1CCC(CN2CCCC2)CC1	nt	nt	nt	-12	nt	nt
COc1ccc(-n2ncc3c(NC4CCCC4)ncnc32)cc1	nt	nt	nt	4	nt	nt
NC(=O)C1C2CCC(C2)C1C(N)=O (stereo not drawn)	nt	nt	nt	-18	nt	20%
CSc1nc2ccsc2c(=O)n1-c1ccccn1	-2	-8%	?	-9	1	6%
SMILES	Shiga inhibitor	Pf growth 96h	Pf growth 48h	HCMV inh	CHX counter	HCV inhibitor
COc1ccccc1CC(=O)NC1CCN(Cc2ccccc2)CC1	-6	4%	27%	27	-2	2%
COc1cc([C@@H]2c3cc4c(cc3[C@@H](OC)[C@H]3COC(=O)[C@H]23)OCO4)cc(OC)c1O	5	12µM*	10µM*	?	1	15%
O=C(Nc1ccc(C(F)(F)F)cc1)c1ccc2ncsc2c1	156*	127%	117%	30	35*	3%
c1ccc2c(CN3CCN(C4CCCCC4)CC3)c[nH]c2c1	46	12µM*	6.6µM*	21	13	-24%
C[C@H]1COC(=O)[C@H](Cc2ccc(F)cc2)C/C=C\C[C@@H](CC(=O)NCCO)C(=O)N1	nt	nt	nt	6	nt	0%
CC(=O)c1ccccc1NC(=O)COC(=O)Cc1cccc(C(F)(F)F)c1	nt	-21%	-15%	0	nt	-8%
COc1ccc(C(CNC(=O)c2ccc(OCc3c(C)noc3C)cc2)N2CCCC2)cc1 (stereo not drawn)	nt	3.7µM*	4.7µM*	44	nt	?
O=C(NCCN1CCOCC1)c1sc2ccccc2c1Cl	66	?	35%	46	23*	-10%
CC(=O)c1ccc(S(=O)(=O)Nc2cccc(S(=O)(=O)NC3=NCCC3)c2)cc1	-8	-12%	33%	-15	-3	-4%
CC(C)c1ccccc1NC(=O)c1ccccc1NC(=O)C1CCCCC1	3	187%	12µM*	31	1	-7%
O=C(O)C(Cc1ccc2c(c1)oc1ccccc12)NCP(=O)(O)O (stereo not drawn)	-13	nt	nt	nt	10	nt
CCCCCCSc1ccc([C@H]2N[C@@](Cc3ccccc3)(C(=O)OC)[C@H]3C(=O)N(C)C(=O)[C@@H]23)cc1OC	nt	2.3µM*	3.3µM*	50	nt	?
CC(=O)NCCN=Cc1sc2ccccc2c1O	68*	3.7µM*	31%	33	40*	14%
O=C(CCNS(=O)(=O)c1ccc(Br)s1)N1CCN(c2ccccc2)CC1	-4	12µM*	-6%	?	-1	-15%
COC(=O)CC1C(=O)NCCN1C(=O)c1ccc2oc(C(C)C)nc2c1 (stereo not drawn)	15	15µM*	7%	-11	9	11%
Cc1ccc(OCCNC(=O)c2ccc(NC(=O)CC3SC(N4CCCC4)=NC3=O)cc2)cc1 (stereo not drawn)	nt	?	?	10	nt	1%
Cc1ccc(C(=O)N2CCC(C(=O)NCc3cccnc3)CC2)cc1	-9	2%	-5%	-21	-3	9%
C=C[C@H](Cc1ccccc1)N(Cc1ccccc1)S(=O)(=O)N(Cc1ccccc1)[C@H](C=C)Cc1ccccc1	nt	nt	nt	-86*	nt	-3%[8.37 µM]
Cn1nc(C(=O)OCc2ccccc2F)c2ccccc2c1=O	35*	36%	21%	?	12	-13%
O=C(Oc1ccccc1OC(=O)N1CCOCC1)N1CCOCC1	7	-10%	5%	48	-3	18%
CCn1c(=O)cc(SCC(=O)N2CCN(C(=O)c3ccco3)CC2)c2ccccc21	16	5.9µM*	-14%	111	5	-19%
Cc1ccc(C(=O)Nc2ccccc2C(=O)NCc2cccnc2)cc1	-22	10µM*	?	-33	-7	-5%
COc1ccc(OC)c(C=NNC(=O)c2ccc(NS(=O)(=O)c3cccs3)cc2)c1	nt	nt	nt	75	nt	?
